Sampled rows, rich in hits. Any-hit rate of the full collection: about 2.3%.
M1 antag: blocks human M1 muscarinic receptor | P11229 | CHO-K1 hM1, Fluo-8 calcium fluorescence, ACh EC80 antagonist | inhibition, % at 3 µM | 360,000 compounds, 1.3% hits;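 active = percent inhibition above its own plate's cutoff, namely the mean of that plate's compound wells plus 3 SD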;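 note: peak over basal fluorescence ratio during 140 s after agonist addition; 0% = ACh EC80 plus DMSO and 100% = DMSO alone without agonist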
Target sequence (P11229 whole entry, looked up): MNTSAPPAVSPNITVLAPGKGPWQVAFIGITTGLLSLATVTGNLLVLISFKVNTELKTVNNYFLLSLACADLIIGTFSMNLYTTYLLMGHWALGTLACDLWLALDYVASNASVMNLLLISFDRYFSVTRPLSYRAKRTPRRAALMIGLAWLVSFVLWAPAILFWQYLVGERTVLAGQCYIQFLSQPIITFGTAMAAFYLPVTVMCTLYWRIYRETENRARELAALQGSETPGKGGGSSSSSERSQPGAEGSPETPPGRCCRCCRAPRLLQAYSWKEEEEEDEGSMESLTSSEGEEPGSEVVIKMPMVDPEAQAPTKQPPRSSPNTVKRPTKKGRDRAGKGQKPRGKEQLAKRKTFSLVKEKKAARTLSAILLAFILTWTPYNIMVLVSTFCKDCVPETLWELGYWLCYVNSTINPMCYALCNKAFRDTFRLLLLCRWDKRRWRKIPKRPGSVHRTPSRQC
CHRM1 PAM: human CHRM1 positive allosteric modulation | activation, % at 3 µM | CHO-K1 hM1, Fluo-8 calcium fluorescence, ACh EC20; 0% = ACh EC20, 100% = maximal ACh | P11229 | 360,000 compounds, 0.088% hits; in the data active = activation above about 19%, passing the limit was not always enough
M1 ag parental: M1 agonist counterscreen hit in parental CHO-K1 cells. Fluo-8 calcium fluorescence; scaled to maximal ATP response, vehicle zero. 360,000 compounds, 0.48% hits. AID 602248. activation, % at 3 µM; in the data active = activation above about 15%;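 note: untransfected CHO-K1 host cells lacking M1 receptor as counterscreen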
CHO-K1 Ca antag: nonselective inhibitor or artifact in parental CHO-K1 cells; ATP-induced calcium, Fluo-8 fluorescence; 360,000 compounds, 0.6% hits; AID 602250; inhibition, % at 3 µM;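 active = inhibition above a per-plate cutoff, the plate's mean sample inhibition plus 3 SD, cut at about 24% in these data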;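 note: 0% = DMSO plus EC80 ATP and 100% = DMSO alone without ATP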
CHRM1 agonist: activates human CHRM1 receptor. P11229. CHO-K1 hM1, Fluo-8 calcium fluorescence, agonist mode; 0% DMSO, 100% acetylcholine EC100. activation, % at 3 µM. 360,000 compounds, 0.33% hits;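 active = activation above the run's mean compound activation plus 3 SD, cut at about 16% in these data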;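 note: peak over basal fluorescence ratio within a 140 s kinetic read after compound addition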
M1 PAM parental: nonselective activator or artifact in parental CHO-K1 calcium assay; ATP EC20, Fluo-8 calcium fluorescence; 0% at ATP EC20, 100% at ATP max; activation, % at 3 µM; 360,000 compounds, 0.02% hits; AID 602247;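 active = activation above the run cutoff, the mean activation of all test compounds plus 3 SD, cut at about 40% in these data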;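 note: peak over basal fluorescence ratio in a 140 s read after ATP addition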
The depositor's hits bear a star; / = no result given.

SMILES	M1 antag	CHRM1 PAM	M1 ag parental	CHO-K1 Ca antag	CHRM1 agonist	M1 PAM parental
CCOc1ccc(N2CC(O)=C(c3nc4ccccc4c(=O)[nH]3)C2=N)cc1	1.7	-6.2	0.1	7.4	-4.7	-4.6
CN1CCC(OC(=O)c2ccco2)CC1	26.6	-16.5	1.0	0.4	-7.9	-6.2
COc1ccccc1C(CNC(=O)c1cccc(S(=O)(=O)N2c3ccccc3CC2C)c1)N(C)C (stereo not drawn)	98.6*	-25.9	1.0	-25.0	-8.2	11.3
CC(C)c1ccc(CN2CCC(Oc3ccc(C(=O)N4CCCC4)cc3)CC2)cc1	81.1*	-22.9	2.2	2.9	-3.5	-7.8
Cc1c(CN2CCCCC2)c(O)n(CCCO)c(=O)c1C#N	36.1*	-6.0	0.8	-14.8	6.9	24.0
O=C(COC(=O)c1cc(S(=O)(=O)N2CCCC2)ccc1O)Nc1ccc(SC(F)F)cc1	9.5	-4.5	15.2*	11.7	5.3	13.8
CCCc1ncc(C(O)c2cccc3ccccc23)n1C (stereo not drawn)	-12.5	-2.2	1.5	-8.9	-3.9	25.0
CC(C)(C)c1ccc(C(=O)N2CCC(=O)N([C@H](COCc3ccccc3)Cc3ccccc3)CC2)cc1	/	/	5.1	5.6	/	-5.8
COc1ccc2c(c1)OC[C@H]1[C@H]2N2C(=O)c3cc(C)ccc3NC(=O)[C@@]2(C)[C@H]1c1ccccc1	16.6	-7.0	0.5	-26.6	-4.4	26.1
CC(NCCCOc1cccc2ccccc12)c1ccccc1 (stereo not drawn)	-6.0	8.7	28.3*	4.8	3.0	11.1
CCOC(=O)N1CCN(C(=O)c2cc(Cl)c(Cl)cc2C(=O)O)CC1	-7.8	4.6	0.0	-18.3	31.6*	21.7
CN(C)CC/C=C1\c2ccccc2Sc2ccc(Cl)cc21	99.7*	-27.1	1.3	11.2	-6.8	-5.0
C=CCN(C(=O)CNC(=O)c1ccco1)C(C(=O)NC1CCCCC1)c1ccc(OC)cc1 (stereo not drawn)	14.6	-6.8	0.4	-5.6	-3.3	9.4
COc1ccc(S(=O)(=O)N2CCC[C@H]2C(=O)N2CCC[C@H]2C(=O)NCc2ccncc2)cc1C	/	/	0.0	-11.6	/	-2.1
CCCCn1nnnc1C(c1ccccc1)N1CCN(c2ncc(C(F)(F)F)cc2Cl)CC1 (stereo not drawn)	/	/	0.7	-10.5	/	13.6
O=S(=O)(/N=C(\c1ccc(F)cc1)N1CCOCC1)c1ccccc1	-3.8	3.0	0.5	-13.8	-2.4	3.3
Cc1ccc(-c2ccc(/C=C3\SC(N4CCOCC4)=NC3=O)o2)cc1	0.8	3.1	1.5	-1.0	-6.0	7.8
CN(C)CCC=C1c2ccccc2C=Cc2ccccc21	98.1*	-25.4	3.8	-20.4	-6.0	34.3
O=[N+]([O-])c1nccn1C1C=CC(O)C(CO)O1 (stereo not drawn)	/	/	1.7	-7.8	/	1.9
CCOC(=O)C1=CC[C@@H](c2ccccc2)N(S(=O)(=O)c2ccc(C)cc2)[C@H]1C=C(C)C	21.3	-14.0	1.8	10.3	-6.8	8.4
O=C1Nc2ccccc2N=C(c2ccc3c(c2)OCO3)C1N(C(=O)c1ccc2ccccc2c1)C1CC1 (stereo not drawn)	-31.7	0.7	3.0	-18.9	-4.2	6.4
c1ccc(-c2cnn3c(-c4ccccc4)c(-c4ccccc4)nc3n2)cc1	41.3*	-8.5	31.3*	28.4*	52.1*	10.5
CCC1CCCCN1CCNC(=O)C1CCN(S(=O)(=O)c2c(C)noc2C)CC1 (stereo not drawn)	48.2*	-24.0	0.7	4.5	-6.6	-0.6
O=C1CC(c2ccccc2)CC(O)=C1C=NCCN1CCNCC1 (stereo not drawn)	25.2*	-7.4	0.4	-3.2	10.1	14.3
COc1ccc(CCN2CC(O)=C(c3nc4ccccc4c(=O)[nH]3)C2=N)cc1OC	-4.7	6.9	0.1	29.7*	-1.4	-8.2
SMILES	M1 antag	CHRM1 PAM	M1 ag parental	CHO-K1 Ca antag	CHRM1 agonist	M1 PAM parental
CCOC(=O)CSc1nc2nc(Cl)c(Cl)nc2[nH]1	-9.7	1.4	2.3	-13.5	6.3	6.0
Cc1cc(=O)[nH]c2nc3ccccc3n12	-6.5	8.4	0.2	0.4	-3.0	12.1
CCOc1ccccc1C1C(C#N)=C(N)Oc2cc(C)n(Cc3ccccn3)c(=O)c21 (stereo not drawn)	-3.0	10.1	-0.7	31.6*	-1.4	-7.2
COc1ccc(OC)c(CN2CCN(C(=O)c3cccc(S(=O)(=O)N(C)c4ccccc4)c3)CC2)c1	-13.7	7.0	2.6	8.5	-4.4	-6.2
CC(C)(C)c1ccc(-n2ncc3c2CCCC3NC(=O)c2ccncc2)cc1 (stereo not drawn)	61.8*	-19.4	3.6	-2.2	-4.4	9.8
CC(C)NC(=O)Nc1nnc([C@@H]2C[C@H](O)[C@@H](CO)O2)s1	-8.2	9.8	0.2	-3.0	-0.7	8.8
CC(C)(C)OC(=O)N1CCC(c2cc(=O)n3[nH]cc(C(=O)Nc4ccc(F)c(Cl)c4)c3n2)CC1	-8.7	2.9	0.3	-8.1	-2.6	4.2
CCCNC(=O)C1(C)CCCN(Cc2ccc(C)cc2)C1 (stereo not drawn)	-8.2	1.3	0.5	-4.5	-7.7	2.2
COc1cccc(-c2nc3ccccc3s2)c1O	1.6	11.6	15.3*	1.2	-9.1	17.8
N#C/C(=C\c1ccc(N2CCCCC2)o1)C(N)=O	-6.7	4.6	6.9	6.9	-3.1	7.1
CC(=O)Nc1ccc(NC(=O)c2csc([C@@H]3C[C@H](O)[C@@H](CO)O3)n2)cc1	-2.8	2.2	5.7	-5.5	-1.4	12.3
OC[C@@H]1CN(Cc2ccc3c(c2)OCO3)C[C@H](n2cnc3c(NCc4ccncc4)ncnc32)O1	-4.5	1.7	1.8	-0.3	-2.7	19.3
NCC(O)CN(c1ccccc1)c1ccccc1 (stereo not drawn)	6.7	-4.4	-0.4	11.9	-4.8	-9.3
Clc1ccc(CCNc2ncnc3nc[nH]c23)cc1	29.8*	-20.9	12.9	30.2*	5.6	-3.0
COc1ccc(NC(=S)N(CCCN2CCCC2)Cc2cccs2)cc1	55.2*	-22.6	1.1	-15.9	-8.1	17.4
C[C@H](CO)N1C[C@H](C)[C@@H](CN(C)Cc2ccccc2)Oc2c(NC(=O)c3ccncc3)cccc2C1=O	-3.6	2.0	0.6	-9.6	-6.1	-5.8
CC(C)CCNC(=O)C1(C)CCN1Cc1ccc2ccccc2c1 (stereo not drawn)	-3.4	-9.2	-0.6	-11.4	-9.0	11.2
N#CC1(NC(=O)COC(=O)C2=COCCO2)CCCCC1	-2.2	2.0	19.0*	-12.1	23.7*	11.9
